NOD2 RIPK2 PPI: NOD2-RIPK2 protein interaction inhibition; inhibition, % at 4.98 µM; CHO BLA complementation NOD2-RIPK2, CCF4 ratio; O43353; 360,000 tested, 0.38% active; AID 624267; in the data active = inhibition above about 21%
Exocytosis inh: blocks lytic granule exocytosis | TALL-104 LAMP-1 surface exposure, flow cytometry; cells stimulated with thapsigargin and PMA | inhibition, % at 10 µM | 360,000 tested, 0.66% active | AID 651702;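 active = inhibition above about 55%, limit read from the data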
PRMT1 inh: PRMT1 (human) inhibition, primary screen; Q99873; recombinant PRMT1, activity-based probe fluorescence polarization; inhibition, % at 2.79 µM; 370,000 tested, 1.3% active;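 active = inhibition above about 21% made by adding two undisclosed values, limit read from the data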
ABHD5 PLIN5 PPI: inhibitors of human ABHD5-perilipin-5 interaction. 360,000 tested, 0.78% active. Q00G26+Q8WTS1. inhibition, % at 4 µM. Split G. princeps luciferase complementation, luminescence, 4 h. AID 602281;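 active = inhibition above the mean inhibition across every tested compound plus 3 SD, cut at about 22% in these data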
TLR4 MyD88 comp: TLR4-MyD88 interaction inhibition in cells; inhibition, % at 8.4 µM; HeLa CL3-4 TLR4/MyD88 BLA complementation, FRET ratio; O00206+Q99836; AID 861; 200,000 tested, 0.18% active; in the data active = inhibition above about 25%
TLR9-MyD88 block: inhibitors of human TLR9-MyD88 binding | Q9NR96+Q99836 | CHO BLA complementation TLR9-MyD88, CCF4 FRET ratio | inhibition, % at 4.98 µM | 340,000 tested, 0.21% active;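 active = inhibition above the mean over all tested compounds plus 3 SD, cut at about 21% in these data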
TLR9-MyD88 conf: TLR9-MyD88 interaction inhibition, confirmation; shares compounds with TLR9-MyD88 block; CHO TLR9/MyD88 BLA complementation, CCF4 FRET ratio; inhibition, % at 4.98 µM; 680 tested, 51% active; AID 540250;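 active = mean inhibition across three repeats above about 21% taken from the earlier screen, limit read from the data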;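 note: blue over green emission ratio reports constitutive TLR9 MyD88 association via BLA complementation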
BLA counter: beta-lactamase reporter inhibition, counter-screen artifact; shares compounds with TLR9-MyD88 block; 680 tested, 7% active; inhibition, % at 4.98 µM; CHO-BLA cells, CCF4 FRET ratio, BLA reporter;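 active = mean inhibition above a 50% cutoff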;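 note: counterscreen of TLR9-MyD88 hits on CMV-driven BLA in CHO-K1 cells; higher means less blue over green ratio so more BLA blockade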
TLR9 CHO tox: CHO cell toxicity counter-screen for TLR9-MyD88 inhibitors; AID 588336; inhibition, % at 4.98 µM; 680 tested, 39% active; shares compounds with TLR9-MyD88 block; TLR9-MyD88 CHO cells cytotoxicity, luminescence; in the data active = inhibition above about 11%
Large screens that a line does not name were inactive (follow-up assays come after a bar, where shown). This is a sample that favours compounds with a hit; in the whole collection about 2.6% have one here.

Cc1c(CN2CCC(CO)(CCOc3ccccc3)CC2)c(=O)n(-c2ccccc2)n1C	TLR9-MyD88 block 34 | TLR9-MyD88 conf inactive | BLA counter inactive | TLR9 CHO tox inactive
COc1cc2nc(Nc3ccc(C)c(C)c3)nc(N)c2cc1OC	Exocytosis inh inconclusive (no result: TLR4 MyD88 comp)
CCCCS(=O)(=O)/C=C\C=C/S(=O)(=O)CCCC	NOD2 RIPK2 PPI 91.3, ABHD5 PLIN5 PPI 84.1, TLR9-MyD88 block 33.6 (no result: PRMT1 inh) | TLR9-MyD88 conf 36.7 | BLA counter inactive | TLR9 CHO tox 100.0
COc1ccc2nc(/C(C#N)=C\c3ccc(Oc4ccc([N+](=O)[O-])cn4)cc3)[nH]c2c1	none
CCOC(=O)CNc1c(-c2ccc(OC)cc2)nc2ccc(Cl)cn12	none
CCOC(=O)CNc1c(-c2ccc(F)cc2)nc2cnccn12	TLR9-MyD88 block 24 | TLR9-MyD88 conf inactive | BLA counter inactive | TLR9 CHO tox inactive
O=C1c2ccccc2C(=O)N1c1ccccc1	none (no result: TLR4 MyD88 comp)
C/C(=N/NS(=O)(=O)c1ccc(C)cc1)c1ccc(NC(=O)C(F)(F)F)cc1	TLR9-MyD88 block 22 | TLR9-MyD88 conf inactive | BLA counter inactive | TLR9 CHO tox inactive
Cc1cccc(OCC(=O)N(C)CC(=O)Nc2cccc(F)c2)c1C	none (no result: TLR4 MyD88 comp)
O=C(COC(=O)CCC(=O)c1cccs1)NCCc1ccccc1	none (no result: TLR4 MyD88 comp)
COc1ccccc1N(C)S(=O)(=O)c1ccc(Cl)c(C(=O)NNC(=O)c2ccccc2O)c1	none (no result: TLR4 MyD88 comp)
CC(=O)Oc1ccc(N2C(=O)c3cccc4c([N+](=O)[O-])ccc(c34)C2=O)cc1	TLR9-MyD88 block 23 (no result: TLR4 MyD88 comp) | TLR9-MyD88 conf 32 | BLA counter inactive | TLR9 CHO tox 85
COc1ccc(NC(C)=O)cc1NC(C)C(=O)Nc1ccc(S(=O)(=O)N2CCCCC2)cc1 (configuration not stated)	none (no result: TLR4 MyD88 comp)
CS(=O)(=O)c1cnc(-c2cccnc2)nc1N	TLR9-MyD88 block 21.8 | TLR9-MyD88 conf inactive | BLA counter inactive | TLR9 CHO tox inactive
CCc1ccc(NC(=O)CSc2ccc(-c3ccccn3)nn2)cc1	none (no result: TLR4 MyD88 comp)
COc1ccc(-c2cc(C(F)(F)F)c3c(N)c(C(=O)NCCSC)sc3n2)cc1	TLR9-MyD88 block 22.3 (no result: TLR4 MyD88 comp) | TLR9-MyD88 conf 74.3 | BLA counter 73.4 | TLR9 CHO tox 13.6
O=CN1CCN(C(=O)c2ccccc2Cl)CC1	TLR9-MyD88 block 43.7 | TLR9-MyD88 conf inactive | BLA counter inactive | TLR9 CHO tox inactive
Cc1cc(C)nc(SCCN(C)C)n1	none
COc1cc(/C=C/C(=O)O)cc(S(=O)(=O)NCc2ccc3c(c2)OCO3)c1OC	TLR9-MyD88 block 21.3 | TLR9-MyD88 conf inactive | BLA counter inactive | TLR9 CHO tox inactive
Cc1ccc(S(=O)(=O)/N=C2/NC(=O)/C(=C/c3cc([N+](=O)[O-])ccc3O)S2)cc1	TLR9-MyD88 block 27 (no result: TLR4 MyD88 comp) | TLR9-MyD88 conf inactive | BLA counter inactive | TLR9 CHO tox inactive
COc1cc(OC)c(CN2CCC(Cc3ccccc3)CC2)cc1Br	none (no result: TLR4 MyD88 comp)
CCCCNc1cccc2c1S(=O)(=O)N[C@H](Cc1ccccc1)CO2	none (no result: NOD2 RIPK2 PPI, Exocytosis inh, ABHD5 PLIN5 PPI, TLR4 MyD88 comp, TLR9-MyD88 block)
CCOC(=O)C1=C(C(=O)OCC)C2N(Cc3ccc(C#N)cc3)c3ccccc3[C@@]23C[C@@H](C(=O)OC)N(S(=O)(=O)c2ccc(OC)cc2)C3=N1 (some centres not stated)	none (no result: NOD2 RIPK2 PPI, Exocytosis inh, ABHD5 PLIN5 PPI, TLR4 MyD88 comp, TLR9-MyD88 block)
C=CCn1nc2n(c1=O)-c1ccccc1SC2	TLR9-MyD88 block 23 (no result: TLR4 MyD88 comp) | TLR9-MyD88 conf inactive | BLA counter inactive | TLR9 CHO tox inactive
O=C(NCc1cc(C(F)(F)F)ccc1Cl)c1cccc2c1C(=O)c1ccc(N3CCCCC3)cc1S2(=O)=O	none (no result: TLR4 MyD88 comp)
COc1cc(NC(=O)Cn2ncc(Cl)c(Cl)c2=O)c(C)cc1[N+](=O)[O-]	TLR9-MyD88 block 21 | TLR9-MyD88 conf 23 | BLA counter inactive | TLR9 CHO tox 98
Cc1ccc(S(=O)(=O)N(C)c2cc(S(=O)(=O)Nc3ccncc3)c(C)cc2C)cc1	TLR9-MyD88 block 29 | TLR9-MyD88 conf inactive | BLA counter inactive | TLR9 CHO tox inactive
COC(=O)c1cn[nH]c1NC(=S)Nc1ccc(Cl)c(Cl)c1	TLR9-MyD88 block 22 | TLR9-MyD88 conf inactive | BLA counter inactive | TLR9 CHO tox inactive
NC(=O)c1ncn([C@@H]2O[C@H](C(=O)Nc3ccc(C(=O)N4CCCCC4)cc3)[C@@H](O)[C@H]2O)n1	none (no result: NOD2 RIPK2 PPI, Exocytosis inh, ABHD5 PLIN5 PPI, TLR4 MyD88 comp, TLR9-MyD88 block)
COc1ccccc1CCn1cnc(-c2cccc(Br)c2)c1C(C)C	none (no result: NOD2 RIPK2 PPI, Exocytosis inh, ABHD5 PLIN5 PPI, TLR4 MyD88 comp, TLR9-MyD88 block)
CCOC(=O)c1cc2c(ccn2C)n1Cc1ccc(Cl)cc1	none
CC(=O)OCC1=C(C(=O)O)N2C(=O)C(NC(=O)Cn3nc(C(F)F)c(Cl)c3C)C2SC1 (configuration not stated)	none
Cc1c(NC(=O)CSc2nnc(-c3ccncc3)o2)c(=O)n(-c2ccccc2)n1C	none
COc1cc(/C=N/NC(=O)c2ccc([N+](=O)[O-])cc2Cl)cc(Br)c1O	TLR9-MyD88 block 34 | TLR9-MyD88 conf inactive | BLA counter inactive | TLR9 CHO tox inactive
O=C(CN1C(=O)CCSc2ccccc21)Nc1ccc(Cl)cc1	none (no result: NOD2 RIPK2 PPI, Exocytosis inh, ABHD5 PLIN5 PPI, TLR4 MyD88 comp, TLR9-MyD88 block)
CCn1cc(C(=O)N2CCN(Cc3ccc(C)cc3)CC2)c(=O)c2ccc(C)nc21	none (no result: NOD2 RIPK2 PPI, Exocytosis inh, ABHD5 PLIN5 PPI, TLR4 MyD88 comp, TLR9-MyD88 block)

Screening data as filed in PubChem.
